According to PubChem BioAssay:
Where “and” joins values, the source holds several entries; their conditions need not be identical. Equal entries are not always repeated. Calls of active or inactive are those of the source.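 Rule for the calls, unless noted: active = thallium flux through the channel raised or lowered by more than 3 SD from vehicle-only wells, actives on both sides; inactive = the rest.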

Legend:
[1] = liver-stage malaria parasite growth inhibition, primary screen, cell-based, HepG2, luciferase luminescence, HepG2 viability (AID 624349; in the data active = parasite load remaining mostly below about 12%, no sharp cut-off; inactive = mostly above about 10%;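 note: 100% = mean of DMSO negative control wells on the same plate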); conditions: P. berghei liver stage in HepG2, luciferase luminescence, concentration not given here; parasite load remaining: stronger effect = lower value; viability: measured here: HepG2 viability without parasites
[2] = Cy5 fluorescence interference with SSB-bound oligo, artefact control for HCV NS3 helicase inhibitor project, biochemical, NIH Clinical Collection, E. coli SSB (AID 743268; call rule not given here)
[3] = test system: Hepatitis C virus NS3 helicase; test: HCV NS3 helicase inhibitors, primary screen, biochemical, fluorescence polarization, NIH Clinical Collection (AID 743270; call rule not given here); conditions: NS3 helicase binding to Cy5-dT15 DNA, stronger effect = higher value, concentration not given here
[4] = target: Single-stranded DNA-binding protein (Escherichia coli (strain K12)) (UniProt P0AGE0); test: E. coli SSB displacement from DNA, counter-screen for HCV NS3 helicase inhibitor project, biochemical, fluorescence polarization, NIH Clinical Collection (AID 743271; in the data active = inhibition above about 28%); conditions: stronger effect = higher value, concentration not given here
[5] = fluorescence interference in NS3h assay format, artefact control for HCV NS3 helicase inhibitor project, biochemical, NIH Clinical Collection (AID 743272; call rule not given here;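 note: HCV NS3 helicase with a Cy5 labelled single stranded DNA probe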); conditions: fluorescence interference counterscreen, stronger effect = lower value
[6] = sensitizers of A549 cells to miR-34 induction, primary screen, imaging, A549 dox-inducible miR-34, nuclei and caspase counts (AID 1347080;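 active = compounds whose cell count with miR-34 switched on is under 0.7 times the count with it off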); conditions: A549 miR-34 inducible, Hoechst nuclei count, 48 h
[7] = survival rescue of mitochondrial mutant cells in low glucose, primary screen, MELAS cybrids, Rieske KO mouse fibroblasts, CellTiter-Glo (AID 1508586;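 active = mean z-score across replicates of 1.96 or higher in either the MELAS or the Rieske mutant cell line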;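 note: z relative to plate mean and SD of compound and empty wells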)
[8] = viability rescue of complex I mutant cybrids, primary screen, cell-based, galactose medium, ATP luminescence (AID 1645843;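 active = z-score of at least 1.8 in each of two replicates, scored against plate mean and spread of sample wells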;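 note: positive z means more ATP and so rescue of galactose-driven cybrid death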); conditions: complex I mutant cybrid cells, 72 h, stronger effect = higher value
F380Y = test: modulators of BK channel variants, profiling panel, selectivity assay, cell-based, U2OS BacMam, thallium flux, beta subunits (AID 1259406); conditions: at 30 µM;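 note: initial slope of Thallos dye fluorescence rise after thallium is added; log ratio against the mean of 0.3% DMSO vehicle wells on the same plate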
F380Y/beta1 = test: as above; conditions: at 30 µM
F380Y/beta2Delta = test: as above; conditions: at 30 µM
F380Y/beta4 = test: as above; conditions: at 30 µM
[9] = target: Calcium-activated potassium channel subunit alpha-1 (Homo sapiens) + Leucine-rich repeat-containing protein 26 (Homo sapiens) (UniProt Q12791+Q2I0M4); test: as above; conditions: F380Y/Slo1WT/gamma1, at 30 µM
Calcium-activated potassium channel subunit alpha-1 (Homo sapiens) + Leucine-rich repeat-containing protein 26 (Homo sapiens), sequence (Q2I0M4 whole entry, looked up, one chain of several): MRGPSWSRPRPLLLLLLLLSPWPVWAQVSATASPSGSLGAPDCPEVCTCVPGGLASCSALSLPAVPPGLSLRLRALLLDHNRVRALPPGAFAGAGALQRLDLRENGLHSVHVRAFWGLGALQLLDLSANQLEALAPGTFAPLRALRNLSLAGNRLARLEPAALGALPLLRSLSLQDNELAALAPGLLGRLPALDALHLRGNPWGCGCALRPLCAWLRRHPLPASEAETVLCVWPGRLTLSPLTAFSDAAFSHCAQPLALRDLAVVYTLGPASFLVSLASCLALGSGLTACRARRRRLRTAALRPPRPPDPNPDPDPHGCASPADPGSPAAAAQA

R275C = test: as above; conditions: at 30 µM
R275C/beta1 = test: as above; conditions: at 30 µM
R275C/beta2Delta = test: as above; conditions: at 30 µM
R275C/beta4 = test: as above; conditions: at 30 µM
R275C/Slo1WT/beta2 = test: as above; conditions: at 30 µM
[10] = test system: Neuropilin-2 / VEGF-C interaction (human); test: inhibitors of NRP2–VEGF-C binding, biochemical, microplate binding format, z-score (AID 743281; call rule not given here); conditions: microplate NRP2/VEGF-C binding assay; stronger effect = lower value
[11] = modulation of C. elegans fzo-1 (AID 1259413; call rule not given here;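 note: fzo-1 mutant C. elegans worms in liquid wells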); conditions: C. elegans fzo-1 modulator screen, mean read-out; stronger effect = higher value
[12] = stronger effect = lower value, cell number ratio, induced over uninduced
[13] = measured here: relative caspase fold change +Dox/-Dox
[14] = measured here: total cells with miR-34 induction, stronger effect = lower value
[15] = measured here: total cells without miR-34 induction
[16] = MELAS cybrid survival, CellTiter-Glo 48 h, stronger effect = higher value
[17] = Rieske KO mouse fibroblast survival, CellTiter-Glo 72 h

CCC(=C(c1ccccc1)c1ccc(OCCN(C)C)cc1)c1ccccc1
2.28 and 0.707: fold change [6, 13]
active: z-score [7, 16] 5.74
4930 and 3010: cell count [6, 15]
inactive: parasite load remaining [1] -1.78% | fluorescence ratio [2] 1.01 | inhibition [3] 0.45% | inhibition [4] 7.15% | fluorescence ratio [5] 0.9 | fold change [6, 12] 0.958 and 0.928 | z-score [8] -0.495 | log fold change Tl+ flux (F380Y) -0.00968 | log fold change Tl+ flux (F380Y/beta1) -0.0043 | log fold change Tl+ flux (F380Y/beta2Delta) -0.0174 | log fold change Tl+ flux (F380Y/beta4) -0.00798 | log fold change Tl+ flux [9] -0.0114 | log fold change Tl+ flux (R275C) -0.00676 | log fold change Tl+ flux (R275C/beta1) -0.0153 | log fold change Tl+ flux (R275C/beta2Delta) -0.0428 | log fold change Tl+ flux (R275C/beta4) 0.00537 | log fold change Tl+ flux (R275C/Slo1WT/beta2) 0.0353
31.4%: viability [1]
11.9: z-score [7, 17]
4730 and 2790: cell count [6, 14]

CCCCCN=C(N)NN=Cc1c[nH]c2ccc(OC)cc12
active: log fold change Tl+ flux (F380Y) 0.707 | log fold change Tl+ flux (F380Y/beta1) 0.869 | log fold change Tl+ flux (F380Y/beta2Delta) 0.585 | log fold change Tl+ flux (F380Y/beta4) 0.841 | log fold change Tl+ flux [9] 0.468 | log fold change Tl+ flux (R275C) 0.229 | log fold change Tl+ flux (R275C/beta1) 0.839 | log fold change Tl+ flux (R275C/beta4) 0.743 | log fold change Tl+ flux (R275C/Slo1WT/beta2) 0.7
inactive: parasite load remaining [1] 0.065% | fold change [6, 12] 1.42 | z-score [8] -1.88 | log fold change Tl+ flux (R275C/beta2Delta) -0.0142
1.01: fold change [6, 13]
18.5: cell count [6, 14]
3.78%: viability [1]
13: cell count [6, 15]

C[C@]12CC3CC(N)(C1)C[C@@](C)(C3)C2
1.34 and 1.17: fold change [6, 13]
-0.282: z-score [7, 17]
9680 and 10100: cell count [6, 14]
10500 and 11600: cell count [6, 15]
inactive: parasite load remaining [1] 113% and 58.5% | fluorescence ratio [2] 1.06 | inhibition [3] 0.4% | inhibition [4] -0.87% | fluorescence ratio [5] 0.95 | fold change [6, 12] 0.918 and 0.871 | z-score [7, 16] -0.593 | z-score [8] -0.375 and -0.275 | log fold change Tl+ flux (F380Y) -0.00548 | log fold change Tl+ flux (F380Y/beta1) -0.0368 | log fold change Tl+ flux (F380Y/beta2Delta) 0.033 | log fold change Tl+ flux (F380Y/beta4) 0.0342 | log fold change Tl+ flux [9] -0.0162 | log fold change Tl+ flux (R275C) 0.0086 | log fold change Tl+ flux (R275C/beta1) -0.0112 | log fold change Tl+ flux (R275C/beta2Delta) -0.0288 | log fold change Tl+ flux (R275C/beta4) -0.00234 | log fold change Tl+ flux (R275C/Slo1WT/beta2) -0.0124
85.8% and 102%: viability [1]

Nc1nc(Cl)nc2c1ncn2[C@@H]1O[C@H](CO)[C@@H](O)[C@H]1O
inactive: parasite load remaining [1] 214% | fluorescence ratio [2] 1 | inhibition [3] 5.15% | inhibition [4] 7.6% | fluorescence ratio [5] 1 | z-score [10] 0.198 | mean signal [11] 269 | log fold change Tl+ flux (F380Y) -0.00984 | log fold change Tl+ flux (F380Y/beta1) -0.0372 | log fold change Tl+ flux (F380Y/beta2Delta) -0.0171 | log fold change Tl+ flux (F380Y/beta4) -0.000976 | log fold change Tl+ flux [9] -0.026 | log fold change Tl+ flux (R275C) 0.0386 | log fold change Tl+ flux (R275C/beta1) -0.0185 | log fold change Tl+ flux (R275C/beta2Delta) -0.0141 | log fold change Tl+ flux (R275C/beta4) 0.0509 | log fold change Tl+ flux (R275C/Slo1WT/beta2) -0.00662
40.5%: viability [1]

CC(=O)[C@@]1(O)CC[C@H]2[C@@H]3C[C@H](C)C4=CC(=O)CC[C@]4(C)[C@H]3CC[C@@]21C
68%: viability [1]
inactive: parasite load remaining [1] 37.7% | fluorescence ratio [2] 0.96 | inhibition [3] -0.22% | inhibition [4] -0.39% | fluorescence ratio [5] 0.95 | z-score [10] -0.215 | mean signal [11] 243 | log fold change Tl+ flux (F380Y) 0.0243 | log fold change Tl+ flux (F380Y/beta1) 0.0476 | log fold change Tl+ flux (F380Y/beta2Delta) 0.0349 | log fold change Tl+ flux (F380Y/beta4) -0.018 | log fold change Tl+ flux [9] 0.00484 | log fold change Tl+ flux (R275C) -0.0195 | log fold change Tl+ flux (R275C/beta1) 0.0286 | log fold change Tl+ flux (R275C/beta2Delta) -0.00744 | log fold change Tl+ flux (R275C/beta4) 0.0101 | log fold change Tl+ flux (R275C/Slo1WT/beta2) -0.0331

O=C(O)Cc1ccc([N+](=O)[O-])cc1
0.69: fold change [6, 13]
-0.17: z-score [7, 17]
10100: cell count [6, 15]
inactive: fold change [6, 12] 0.849 | z-score [7, 16] -0.276 | z-score [8] 0.95 | log fold change Tl+ flux (F380Y) -0.0269 | log fold change Tl+ flux (F380Y/beta1) -0.0396 | log fold change Tl+ flux (F380Y/beta2Delta) -0.012 | log fold change Tl+ flux (F380Y/beta4) -0.00207 | log fold change Tl+ flux [9] -0.0215 | log fold change Tl+ flux (R275C) -0.0145 | log fold change Tl+ flux (R275C/beta1) -0.00497 | log fold change Tl+ flux (R275C/beta2Delta) 0.00238 | log fold change Tl+ flux (R275C/beta4) -0.00439 | log fold change Tl+ flux (R275C/Slo1WT/beta2) 0.0202
8560: cell count [6, 14]

CC(=O)CCCCn1cnc2c1c(=O)n(C)c(=O)n2C
91.8%: viability [1]
1.72: fold change [6, 13]
10500: cell count [6, 15]
9610: cell count [6, 14]
inactive: parasite load remaining [1] 108% | fluorescence ratio [2] 1.04 | inhibition [3] -0.4% | inhibition [4] -0.1% | fluorescence ratio [5] 0.95 | z-score [10] -1.78 | mean signal [11] 257 | fold change [6, 12] 0.919 | z-score [8] 0.63 | log fold change Tl+ flux (F380Y) -0.0664 | log fold change Tl+ flux (F380Y/beta1) -0.015 | log fold change Tl+ flux (F380Y/beta2Delta) -0.0429 | log fold change Tl+ flux (F380Y/beta4) -0.0419 | log fold change Tl+ flux [9] 0.0418 | log fold change Tl+ flux (R275C) -0.00612 | log fold change Tl+ flux (R275C/beta1) -0.0249 | log fold change Tl+ flux (R275C/beta2Delta) 0.0157 | log fold change Tl+ flux (R275C/beta4) -0.0496 | log fold change Tl+ flux (R275C/Slo1WT/beta2) -0.0588
